# Results as given in paper PMC7862700, “An all-to-all approach to the identification of sequence-specific readers for epigenetic DNA modifications on cytosine”.
# Key:
# Assay in all cases: DAPPL (digital affinity profiling via proximity ligation, sequencing); 10 mM Tris-HCl pH 7.5, 50 mM NaCl, 1 mM DTT, 4% glycerol, room temperature, 30 min; GST-TFs on glutathione beads, 16-mer random dsDNA library, 0.1% formaldehyde crosslink after washing; high values mean tight binding
# FLI1 = target: T1, FLI1 (Homo sapiens, UniProt Q01543 1-452); settings: protein: recombinant; tags: N-terminal GST; dsDNA, one strand shown
# T1 sequence: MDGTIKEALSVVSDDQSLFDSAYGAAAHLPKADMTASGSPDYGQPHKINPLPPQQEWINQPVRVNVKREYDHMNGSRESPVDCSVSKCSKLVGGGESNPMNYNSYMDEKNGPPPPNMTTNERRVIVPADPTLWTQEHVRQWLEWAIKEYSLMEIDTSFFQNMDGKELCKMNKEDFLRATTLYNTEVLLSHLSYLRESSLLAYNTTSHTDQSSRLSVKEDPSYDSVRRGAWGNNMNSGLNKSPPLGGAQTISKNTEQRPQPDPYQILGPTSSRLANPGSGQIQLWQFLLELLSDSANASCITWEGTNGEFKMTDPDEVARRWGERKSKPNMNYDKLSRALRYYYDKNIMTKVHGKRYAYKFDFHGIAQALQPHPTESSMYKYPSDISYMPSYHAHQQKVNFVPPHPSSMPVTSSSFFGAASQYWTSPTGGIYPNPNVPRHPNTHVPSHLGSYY
# Method in brief: (§1)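 Human transcription factors were made in yeast as GST fusions, captured on glutathione beads and barcoded with DNA. With a tag-only sample included, the pool was incubated with 200 nmole of a random double-stranded 16-mer DNA library in Tris/NaCl/DTT/glycerol buffer at room temperature for 30 min, then crosslinked with 0.1% formaldehyde after washing, ligated by proximity, amplified and sequenced. For binding signal, each hexamer's read frequency for a factor is divided by its frequency for the tag-only sample.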
# ELK1 = target: T2, ELK1 (Homo sapiens, UniProt P19419 1-428); settings: protein: recombinant; tags: N-terminal GST; dsDNA, one strand shown
# T2 sequence: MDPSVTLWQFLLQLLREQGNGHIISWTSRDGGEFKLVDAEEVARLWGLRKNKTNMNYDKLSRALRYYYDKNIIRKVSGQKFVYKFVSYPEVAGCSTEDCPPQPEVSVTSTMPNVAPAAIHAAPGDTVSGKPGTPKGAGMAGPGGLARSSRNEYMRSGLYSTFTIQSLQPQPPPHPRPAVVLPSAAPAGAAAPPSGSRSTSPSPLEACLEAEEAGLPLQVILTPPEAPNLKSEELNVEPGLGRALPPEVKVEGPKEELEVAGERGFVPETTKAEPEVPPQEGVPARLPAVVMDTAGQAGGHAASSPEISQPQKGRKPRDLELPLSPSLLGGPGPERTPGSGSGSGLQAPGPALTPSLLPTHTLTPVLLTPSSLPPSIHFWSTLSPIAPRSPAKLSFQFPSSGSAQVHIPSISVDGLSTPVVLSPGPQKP
# Method in brief: as §1
# GABPA = target: T3, GABPA (Homo sapiens, UniProt Q06546 1-454); settings: protein: recombinant; tags: N-terminal GST; dsDNA, one strand shown
# T3 sequence: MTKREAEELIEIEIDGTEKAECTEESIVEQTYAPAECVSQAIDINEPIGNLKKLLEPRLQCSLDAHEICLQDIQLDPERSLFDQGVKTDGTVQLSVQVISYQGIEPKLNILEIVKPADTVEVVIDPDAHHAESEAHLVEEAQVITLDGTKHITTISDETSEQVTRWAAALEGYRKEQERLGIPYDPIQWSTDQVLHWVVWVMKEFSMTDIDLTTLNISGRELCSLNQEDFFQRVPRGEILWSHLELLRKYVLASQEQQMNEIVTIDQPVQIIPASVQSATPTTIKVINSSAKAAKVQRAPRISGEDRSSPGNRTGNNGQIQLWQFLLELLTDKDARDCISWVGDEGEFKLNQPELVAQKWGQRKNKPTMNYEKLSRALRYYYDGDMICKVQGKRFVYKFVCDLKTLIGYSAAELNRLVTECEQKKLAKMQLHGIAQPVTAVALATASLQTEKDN
# Method in brief: as §1
# ERG = target: T4, ERG (Homo sapiens, UniProt P11308 1-479); settings: protein: recombinant; tags: N-terminal GST; dsDNA, one strand shown
# T4 sequence: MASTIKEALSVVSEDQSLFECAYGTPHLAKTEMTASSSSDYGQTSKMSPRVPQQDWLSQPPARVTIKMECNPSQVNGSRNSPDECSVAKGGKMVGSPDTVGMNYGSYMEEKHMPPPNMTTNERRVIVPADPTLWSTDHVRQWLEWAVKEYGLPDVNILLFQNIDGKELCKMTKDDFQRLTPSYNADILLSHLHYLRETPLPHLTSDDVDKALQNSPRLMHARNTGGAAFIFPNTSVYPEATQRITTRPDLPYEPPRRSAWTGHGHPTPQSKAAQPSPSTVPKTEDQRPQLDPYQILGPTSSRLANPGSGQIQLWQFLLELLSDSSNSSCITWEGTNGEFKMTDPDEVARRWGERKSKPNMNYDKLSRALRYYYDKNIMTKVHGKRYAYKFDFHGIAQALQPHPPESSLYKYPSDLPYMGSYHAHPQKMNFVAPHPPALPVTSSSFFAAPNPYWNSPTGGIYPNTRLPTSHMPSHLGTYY
# Method in brief: as §1
# ELF1 = ELF1 (Homo sapiens, UniProt P32519 1-619); settings: protein: recombinant; tags: N-terminal GST; dsDNA, one strand shown
# ELF1, sequence (P32519 whole entry): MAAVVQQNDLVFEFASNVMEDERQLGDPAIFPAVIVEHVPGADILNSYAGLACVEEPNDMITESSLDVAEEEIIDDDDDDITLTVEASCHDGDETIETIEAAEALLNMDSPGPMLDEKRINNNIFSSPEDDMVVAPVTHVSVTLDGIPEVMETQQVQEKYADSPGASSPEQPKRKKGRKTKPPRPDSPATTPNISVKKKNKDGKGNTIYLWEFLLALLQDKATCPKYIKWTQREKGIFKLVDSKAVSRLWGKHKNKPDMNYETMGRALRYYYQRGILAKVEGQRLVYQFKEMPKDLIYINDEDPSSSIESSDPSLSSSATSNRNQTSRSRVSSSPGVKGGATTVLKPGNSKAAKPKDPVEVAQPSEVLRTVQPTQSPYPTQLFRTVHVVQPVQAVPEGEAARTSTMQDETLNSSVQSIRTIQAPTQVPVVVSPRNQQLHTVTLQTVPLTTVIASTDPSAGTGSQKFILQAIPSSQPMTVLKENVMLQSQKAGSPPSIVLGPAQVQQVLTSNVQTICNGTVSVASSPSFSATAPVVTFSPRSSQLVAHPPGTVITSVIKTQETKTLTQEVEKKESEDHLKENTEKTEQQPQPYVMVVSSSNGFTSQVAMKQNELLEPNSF
# Method in brief: as §1
# EHF = target: T5, EHF (Homo sapiens, UniProt Q9NZC4 1-300); settings: protein: recombinant; tags: N-terminal GST; dsDNA, one strand shown
# T5 sequence: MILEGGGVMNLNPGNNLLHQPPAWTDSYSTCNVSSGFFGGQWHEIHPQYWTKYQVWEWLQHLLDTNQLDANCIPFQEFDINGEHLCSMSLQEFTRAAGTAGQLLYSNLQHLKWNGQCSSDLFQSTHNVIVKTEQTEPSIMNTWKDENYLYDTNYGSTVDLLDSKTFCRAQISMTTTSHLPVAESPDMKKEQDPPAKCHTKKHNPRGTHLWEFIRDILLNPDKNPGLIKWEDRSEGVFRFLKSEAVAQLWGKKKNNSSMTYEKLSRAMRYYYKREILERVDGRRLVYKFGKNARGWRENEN
# Method in brief: as §1
# SPI1 = SPI1 (Homo sapiens, UniProt P17947 1-270); settings: protein: recombinant; tags: N-terminal GST; dsDNA, one strand shown
# Method in brief: as §1
# SPIB = SPIB (Homo sapiens, UniProt Q01892 1-262); settings: protein: recombinant; tags: N-terminal GST; dsDNA, one strand shown
# SPIB, sequence (Q01892 whole entry): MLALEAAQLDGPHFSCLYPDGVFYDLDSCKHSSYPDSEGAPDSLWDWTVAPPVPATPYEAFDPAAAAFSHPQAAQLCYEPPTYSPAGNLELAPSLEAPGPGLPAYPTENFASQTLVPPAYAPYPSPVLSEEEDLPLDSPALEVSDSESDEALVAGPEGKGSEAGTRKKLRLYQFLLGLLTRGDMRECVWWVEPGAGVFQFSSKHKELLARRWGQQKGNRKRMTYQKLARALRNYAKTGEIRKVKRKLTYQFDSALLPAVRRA
# Method in brief: as §1
# ELK3 = target: T6, ELK3 (Homo sapiens, UniProt P41970 1-407); settings: protein: recombinant; tags: N-terminal GST; dsDNA, one strand shown
# T6 sequence: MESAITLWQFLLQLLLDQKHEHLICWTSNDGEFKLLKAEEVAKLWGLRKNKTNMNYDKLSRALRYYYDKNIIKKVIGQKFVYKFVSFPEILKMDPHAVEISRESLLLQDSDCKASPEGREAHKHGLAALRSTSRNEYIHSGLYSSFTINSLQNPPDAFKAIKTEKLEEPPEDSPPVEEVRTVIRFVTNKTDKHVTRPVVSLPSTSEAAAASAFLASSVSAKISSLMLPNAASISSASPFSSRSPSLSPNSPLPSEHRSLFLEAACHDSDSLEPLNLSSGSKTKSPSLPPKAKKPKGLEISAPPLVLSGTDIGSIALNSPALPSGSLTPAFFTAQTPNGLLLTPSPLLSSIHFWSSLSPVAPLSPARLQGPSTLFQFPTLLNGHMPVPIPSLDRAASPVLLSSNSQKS
# Method in brief: as §1
# FEV = target: T7, FEV (Homo sapiens, UniProt Q99581 1-238); settings: protein: recombinant; tags: N-terminal GST; dsDNA, one strand shown
# T7 sequence: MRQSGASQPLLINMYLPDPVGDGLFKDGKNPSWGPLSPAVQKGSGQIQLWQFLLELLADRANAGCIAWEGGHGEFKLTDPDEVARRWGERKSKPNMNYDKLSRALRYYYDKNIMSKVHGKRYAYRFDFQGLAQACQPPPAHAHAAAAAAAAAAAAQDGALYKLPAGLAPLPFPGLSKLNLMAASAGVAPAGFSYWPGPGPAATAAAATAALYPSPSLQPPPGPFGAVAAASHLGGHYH
# Method in brief: as §1
# ETV5 = ETV5 (Homo sapiens, UniProt P41161 1-510); settings: protein: recombinant; tags: N-terminal GST; dsDNA, one strand shown
# ETV5, sequence (P41161 whole entry): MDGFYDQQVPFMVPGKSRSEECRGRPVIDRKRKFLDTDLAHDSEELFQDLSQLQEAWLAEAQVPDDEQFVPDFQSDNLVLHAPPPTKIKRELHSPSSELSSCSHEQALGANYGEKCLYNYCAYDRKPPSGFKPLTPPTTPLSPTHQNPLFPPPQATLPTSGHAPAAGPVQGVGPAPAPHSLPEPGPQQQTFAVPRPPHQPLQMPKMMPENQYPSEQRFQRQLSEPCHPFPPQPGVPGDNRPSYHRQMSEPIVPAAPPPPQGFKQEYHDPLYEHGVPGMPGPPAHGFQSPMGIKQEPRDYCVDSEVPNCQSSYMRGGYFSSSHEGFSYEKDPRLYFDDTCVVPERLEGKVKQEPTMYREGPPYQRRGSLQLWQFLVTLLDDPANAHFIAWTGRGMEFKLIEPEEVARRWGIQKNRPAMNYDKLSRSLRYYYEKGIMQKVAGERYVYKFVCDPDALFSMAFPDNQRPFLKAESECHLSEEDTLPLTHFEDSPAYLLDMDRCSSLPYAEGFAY
# Method in brief: as §1
# HSF1 = HSF1 (Homo sapiens, UniProt Q00613 1-529); settings: protein: recombinant; tags: N-terminal GST; chain copies: 3; dsDNA, one strand shown
# HSF1, sequence (Q00613 whole entry): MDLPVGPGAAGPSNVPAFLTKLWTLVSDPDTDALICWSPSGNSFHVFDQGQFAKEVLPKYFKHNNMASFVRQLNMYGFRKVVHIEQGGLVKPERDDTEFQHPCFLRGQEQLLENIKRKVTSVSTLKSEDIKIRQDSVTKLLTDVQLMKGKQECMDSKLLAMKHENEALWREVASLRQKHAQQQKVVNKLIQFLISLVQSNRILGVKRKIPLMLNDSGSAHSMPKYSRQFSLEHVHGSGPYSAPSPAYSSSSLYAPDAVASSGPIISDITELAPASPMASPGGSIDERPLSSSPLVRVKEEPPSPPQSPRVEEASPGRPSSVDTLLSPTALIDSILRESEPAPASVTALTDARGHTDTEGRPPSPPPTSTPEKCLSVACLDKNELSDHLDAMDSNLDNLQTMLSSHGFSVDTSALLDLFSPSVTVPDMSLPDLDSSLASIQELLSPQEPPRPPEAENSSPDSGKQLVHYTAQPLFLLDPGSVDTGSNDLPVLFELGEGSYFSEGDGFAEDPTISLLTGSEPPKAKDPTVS
# Method in brief: as §1
# SPIC = target: T8, SPIC (Homo sapiens, UniProt Q8N5J4 1-248); settings: protein: recombinant; tags: N-terminal GST; dsDNA, one strand shown
# T8 sequence: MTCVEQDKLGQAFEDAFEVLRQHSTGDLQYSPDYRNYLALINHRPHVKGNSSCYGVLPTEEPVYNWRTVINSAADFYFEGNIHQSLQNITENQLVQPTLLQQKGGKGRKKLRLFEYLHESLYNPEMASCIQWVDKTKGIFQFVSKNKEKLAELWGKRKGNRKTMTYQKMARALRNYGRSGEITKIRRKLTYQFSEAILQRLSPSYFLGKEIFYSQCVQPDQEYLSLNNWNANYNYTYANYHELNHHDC
# Method in brief: as §1
# ELF4 = ELF4 (Homo sapiens, UniProt Q99607 1-663); settings: protein: recombinant; tags: N-terminal GST; dsDNA, one strand shown
# ELF4, sequence (Q99607 whole entry): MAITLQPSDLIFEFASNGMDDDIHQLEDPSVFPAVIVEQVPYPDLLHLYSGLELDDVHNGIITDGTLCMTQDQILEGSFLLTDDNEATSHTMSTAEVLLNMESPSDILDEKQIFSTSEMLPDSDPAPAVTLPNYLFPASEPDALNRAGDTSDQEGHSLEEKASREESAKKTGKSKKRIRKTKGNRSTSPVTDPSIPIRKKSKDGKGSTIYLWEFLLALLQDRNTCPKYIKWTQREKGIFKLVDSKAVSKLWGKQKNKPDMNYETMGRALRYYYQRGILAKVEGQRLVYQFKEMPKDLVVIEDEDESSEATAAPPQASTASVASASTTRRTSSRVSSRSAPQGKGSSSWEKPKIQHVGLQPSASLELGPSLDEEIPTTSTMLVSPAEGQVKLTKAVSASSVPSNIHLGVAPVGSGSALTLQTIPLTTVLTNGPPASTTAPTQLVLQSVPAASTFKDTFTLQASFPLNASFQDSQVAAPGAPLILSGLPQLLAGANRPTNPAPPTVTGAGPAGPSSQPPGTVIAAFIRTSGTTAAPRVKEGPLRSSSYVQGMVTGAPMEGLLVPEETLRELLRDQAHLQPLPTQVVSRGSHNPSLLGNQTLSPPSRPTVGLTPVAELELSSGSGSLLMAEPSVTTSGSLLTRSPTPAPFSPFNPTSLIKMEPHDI
# Method in brief: as §1
# ELK4 = target: T9, ELK4 (Homo sapiens, UniProt P28324-2 1-405); settings: protein: recombinant; tags: N-terminal GST; dsDNA, one strand shown
# T9 sequence: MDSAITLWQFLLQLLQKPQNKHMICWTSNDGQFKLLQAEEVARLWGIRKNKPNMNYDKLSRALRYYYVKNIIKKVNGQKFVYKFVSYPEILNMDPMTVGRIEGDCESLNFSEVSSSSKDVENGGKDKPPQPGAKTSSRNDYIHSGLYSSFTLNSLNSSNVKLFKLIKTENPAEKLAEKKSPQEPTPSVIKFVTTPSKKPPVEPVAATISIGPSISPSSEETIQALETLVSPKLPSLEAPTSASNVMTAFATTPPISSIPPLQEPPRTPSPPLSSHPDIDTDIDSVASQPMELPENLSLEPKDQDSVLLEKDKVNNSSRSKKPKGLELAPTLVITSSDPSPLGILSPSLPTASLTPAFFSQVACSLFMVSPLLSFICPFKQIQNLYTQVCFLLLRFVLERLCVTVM
# Method in brief: as §1
# ETV2 = target: T10, ETV2 (Homo sapiens, UniProt O00321 1-342); settings: protein: recombinant; tags: N-terminal GST; dsDNA, one strand shown
# T10 sequence: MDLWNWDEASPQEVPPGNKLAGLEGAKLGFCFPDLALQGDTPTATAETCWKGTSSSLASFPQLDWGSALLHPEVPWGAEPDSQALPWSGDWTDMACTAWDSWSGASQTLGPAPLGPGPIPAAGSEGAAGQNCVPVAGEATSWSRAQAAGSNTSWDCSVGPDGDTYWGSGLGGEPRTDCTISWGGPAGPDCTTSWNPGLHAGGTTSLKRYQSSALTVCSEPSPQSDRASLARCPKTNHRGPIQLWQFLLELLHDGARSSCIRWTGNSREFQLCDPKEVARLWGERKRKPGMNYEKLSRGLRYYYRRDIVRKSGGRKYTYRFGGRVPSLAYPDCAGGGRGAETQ
# Method in brief: as §1
# ELF3 = target: T11, ELF3 (Homo sapiens, UniProt P78545 1-371); settings: protein: recombinant; tags: N-terminal GST; dsDNA, one strand shown
# T11 sequence: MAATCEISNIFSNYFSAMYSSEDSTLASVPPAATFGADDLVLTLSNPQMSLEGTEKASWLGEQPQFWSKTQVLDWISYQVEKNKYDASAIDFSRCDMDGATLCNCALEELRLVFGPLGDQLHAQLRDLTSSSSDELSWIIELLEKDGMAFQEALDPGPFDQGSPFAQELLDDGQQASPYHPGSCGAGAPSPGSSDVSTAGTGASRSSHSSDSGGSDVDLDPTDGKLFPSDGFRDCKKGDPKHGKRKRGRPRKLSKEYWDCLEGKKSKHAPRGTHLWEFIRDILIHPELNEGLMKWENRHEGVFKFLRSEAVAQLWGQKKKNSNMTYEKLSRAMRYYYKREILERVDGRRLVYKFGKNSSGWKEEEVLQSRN
# Method in brief: as §1
# CRX = CRX (Homo sapiens, UniProt O43186 1-299); settings: protein: recombinant; tags: N-terminal GST; dsDNA, one strand shown
# CRX, sequence (O43186 whole entry): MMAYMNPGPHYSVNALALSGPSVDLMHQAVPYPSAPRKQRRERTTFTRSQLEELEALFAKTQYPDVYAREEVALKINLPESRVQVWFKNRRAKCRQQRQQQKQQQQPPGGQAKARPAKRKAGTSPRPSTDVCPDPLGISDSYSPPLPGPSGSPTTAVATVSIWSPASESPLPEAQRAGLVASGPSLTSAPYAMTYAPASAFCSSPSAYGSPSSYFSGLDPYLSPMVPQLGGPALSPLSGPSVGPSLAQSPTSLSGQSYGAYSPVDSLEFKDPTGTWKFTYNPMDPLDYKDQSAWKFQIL
# Method in brief: as §1
# ETV1 = ETV1 (Homo sapiens, UniProt P50549 1-477); settings: protein: recombinant; tags: N-terminal GST; dsDNA, one strand shown
# ETV1, sequence (P50549 whole entry): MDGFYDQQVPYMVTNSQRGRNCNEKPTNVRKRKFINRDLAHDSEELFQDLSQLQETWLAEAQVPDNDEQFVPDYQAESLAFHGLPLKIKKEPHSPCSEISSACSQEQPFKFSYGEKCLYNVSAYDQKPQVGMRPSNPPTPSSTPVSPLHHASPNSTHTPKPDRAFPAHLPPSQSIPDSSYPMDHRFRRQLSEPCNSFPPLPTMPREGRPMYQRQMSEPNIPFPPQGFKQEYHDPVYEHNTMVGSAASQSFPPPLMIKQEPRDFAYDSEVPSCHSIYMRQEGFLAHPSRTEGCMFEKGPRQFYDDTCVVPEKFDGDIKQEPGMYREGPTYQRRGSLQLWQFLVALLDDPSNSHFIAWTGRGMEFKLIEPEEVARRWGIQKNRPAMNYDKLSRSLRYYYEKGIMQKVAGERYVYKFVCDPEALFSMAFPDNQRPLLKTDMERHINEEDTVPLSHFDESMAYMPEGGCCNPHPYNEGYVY
# Method in brief: as §1
sequence,measurement,setting,value
TAATGC,binding signal,FLI1,"1.26 fold enrichment (6-mer frequency, TF over GST control)"
same,binding signal,ELK1,"1.22 fold enrichment (6-mer frequency, TF over GST control)"
same,binding signal,GABPA,"1.26 fold enrichment (6-mer frequency, TF over GST control)"
same,binding signal,ERG,"1.18 fold enrichment (6-mer frequency, TF over GST control)"
same,binding signal,ELF1,"1.16 fold enrichment (6-mer frequency, TF over GST control)"
same,binding signal,EHF,"1.22 fold enrichment (6-mer frequency, TF over GST control)"
same,binding signal,SPI1,"1.1 fold enrichment (6-mer frequency, TF over GST control)"
same,binding signal,SPIB,"1.24 fold enrichment (6-mer frequency, TF over GST control)"
same,binding signal,ELK3,"1.29 fold enrichment (6-mer frequency, TF over GST control)"
same,binding signal,FEV,"1.17 fold enrichment (6-mer frequency, TF over GST control)"
same,binding signal,ETV5,"1.16 fold enrichment (6-mer frequency, TF over GST control)"
same,binding signal,HSF1,"1.63 fold enrichment (6-mer frequency, TF over GST control)"
same,binding signal,SPIC,"1.21 fold enrichment (6-mer frequency, TF over GST control)"
same,binding signal,ELF4,"1.28 fold enrichment (6-mer frequency, TF over GST control)"
same,binding signal,ELK4,"1.23 fold enrichment (6-mer frequency, TF over GST control)"
same,binding signal,ETV2,"1.29 fold enrichment (6-mer frequency, TF over GST control)"
same,binding signal,ELF3,"1.23 fold enrichment (6-mer frequency, TF over GST control)"
same,binding signal,CRX,"2.32 fold enrichment (6-mer frequency, TF over GST control)"
same,binding signal,ETV1,"1.28 fold enrichment (6-mer frequency, TF over GST control)"
